In PubChem BioAssay AID1508600 (Functional Genomics Laboratory (NCATS/FGL), 2020):
Hit rate of the full screen: of about 53,000 sequences, about 3,700 (7%) were called active. This is one part of a sample in which actives are shown more often than they occur.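 How the source made its calls: active means gene knockdowns whose robust z-score for IL-1 alpha signal is at least 2 or at most -2, so actives lie on both sides; inactive means the rest.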

experiment: Components of the Cytosolic LPS Sensing Pathway: Gene Identification via Genome-wide siRNA Screen; details: RAW264.7 macrophages, IL-1a HTRF, actives lie on both sides, screened at 100 nM (by protocol), cells primed 5 h with Pam3CSK4 first;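 further: robust z of the log signal after scaling to non-targeting control siRNA wells of the plate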
Outline: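 RAW264.7 mouse macrophages reverse-transfected with single siRNAs (100 nM final) for 48h, primed with Pam3CSK4 for 5 hours, then transfected with LipidA for 24 hour. Supernatant IL-1a read by HTRF; values normalized to negative-control median, log-transformed robust z-scores.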

z-score, active:
GGGUGUAGCAUUGUCACAGTT against Olfr1133 2.32
GCAUAUUGUGCGACUUUUCTT against Utp15 -2.16
GGCAAAACAUGCUUGGACCTT against Zfp687 2.31
GGUGUAACACUCAUUUAUCTT against Ifitm3 2.88
GGCUUAAGCAGACGUGUCATT against Lhx8 -2.14
GGACAGUUUGAUGAUGCCGTT against Coprs -2.87
GGUGUACCUUGGGACUUACTT against Prpf18 -2.84
GGGCAUCAUGAAACUAUGUTT against Kbtbd4 -2.59
GGGCUGGAAUCUAGGAAGUTT against Ccr10 2.68
GGUCAUGUUUCUCUCCCAATT against Veph1 -2.11
GGUCGAGGACAAAAAAAAATT against Dner -2.27
GGGCAAUUCUAUCAAAGAGTT against Gps1 -2.14
GGGAACAAAUUCAUUGUAUTT against Eny2 2.26
GCCUCUCUCUAUCUAUGCATT against Tob2 -2.2
GGCUGCACAAAGAUGUUCATT against Yy1 2.46
GGUCUCGCUCCAAGGAAGATT against Tra2b 2.56
CCAUCAGUAUUCACAACAATT against Usp42 -3.12
GCAAUACCUCAGAAAAAGUTT against Tmem165 -4.14
CGCCAAAAGUUCUUGCCAUTT against Olfr618 -2.02
GUUUCUGGGUGAGCGCGAUTT against Fzd2 2.29

z-score, inactive:
GGAUUCUGAGUGUACGUUUTT against Zfp28 0.0227
GCCAUUAUAUAGUCCUACCTT against Klf1 0.719
CCCUCAAUGCUGGAAAACCTT against Nol4 -1.43
CCCAGACUCAGUUUUAACUTT against Spsb4 -1.88
CCUGUUAAACAGGACUAGUTT against Tmem263 -1.51
CCUAAAAGUGCCUUACUAATT against Ftdc2 0.679
CCCUAGUUUAUCUCCGGAUTT against Lhx1 1.15
CCGUGCCAAACUUCUUACUTT against 2610528J11Rik -0.1
GGGCAACUUUGAUUAAUCATT against Hsd3b7 1.02
GGCUCCUCAUUACCUCUACTT against Rrp7a 0.233
CCUACCCAAACCUACUAAATT against Gpt2 -0.168
GGUAAAUGAUCUGAAAAUGTT against Rps6ka6 -0.46
GGCAGGUUUGGUAACCAGATT against Fut1 0.559
GGUUGCAUUGUAGGGUUGGTT against Olfr129 0.221
GGCGAGUUUAUAGAAGAAATT against Phf19 1.35
GACAAAACAAUUUCCUAUGTT against Olfr805 -0.318
GGAAAGUGUUGUCAAAAGATT against Olfr125 -0.386
GGAGACACAUAGGUGUAAATT against H2-T23 0.458
GCUAUCUCCACUCUGAGUCTT against Spryd4 -0.342
GGACAAGGUCUUUAAUGUUTT against Fbxo3 -0.263
GCCAAUUAAUGAUUGCUUUTT against Zfp322a 0.945
GCUAAUAACUUUUCAGUGATT against Olfr381 0.549
GCUGAGAGUAUCCUUAUUCTT against Fhdc1 0.374
CGUAAGUGGACGACGGUUCTT against Kcnd3 0.106
CCUGGCAGAGCAUUAUCUATT against Tmem201 0.558
GGACAGGUGUCGAUCAAACTT against Zfp280c 0.0987
GGGAGGGAUGCAGUAAAUGTT against Acaa1a -0.337
GGGUCAGAUUUUCAAUGUCTT against Bmpr1b 0.8
GGUCUUGCUGUUCGAAGAATT against Gsx1 0.417
GCUGUUAUAACCUUGUUACTT against Rspry1 1.19
GGCAUUCAGGAAGUUACUGTT against Krt75 -1.63
CCUGUUGAGUACUGUGCUGTT against Olfr987 -0.437
GGAGGUGACUAUCAUUUUUTT against Gng4 -0.498
GGCUGCCAAGAAAAUCUAUTT against Rab14 0.363
GGACAAUUGGGCCAAACUGTT against Mpv17 0.103
CGUAUCAACAUCUCAGAAGTT against Pcbp2 -0.632
GCCCACUCACACCUAUUCUTT against Olfr1388 0.406
CCAUUAAUAAAGCGUGGGUTT against Cacybp 0.562
GCGUGAUUGACAACUGGUUTT against Cphx1 0.236
CCACUGGUUCACCUAUAAUTT against Psma5 0.092
GGCCAAUCAAGAUAGCCACTT against Dnajc1 1.12
GGCAAAAUAUUGCACAGCGTT against Tsga10 -0.474
GGGCAGAAUGCCAGUGUACTT against Kif22 -0.305
CCUGUCUUUAGUGGACUUUTT against Olfr1453 0.22
GGCUUACAGUUCCAUAUGGTT against Olfr401 -1.11
GGUCAAGAGGAGGGUACCUTT against Foxred2 0.313
CCUUACCCAGCAAUAAAAATT against Thegl 0.379
CGAUCCUCAUCUUUAUAUATT against Agbl1 -0.33
GUCCCACUGUCCAGUUACATT against Gm9946 -0.565
GGAAUUAUAGGACUUGUUCTT against Serinc1 0.256
GGCAAGAGUGAAUUUAAGATT against Nt5e -0.292
GGAGAAACUGAAACAAGCUTT against Gpc4 0.403
CGACCCUCUAAGGAUAUGCTT against Zfp456 1.01
GGAAUAGGGAGGUAACCAGTT against Olfr1394 0.0525
CCACUGAUAACUCGAUUUGTT against Nrp1 -0.228
CCACUAUUAAACUUCUCAATT against Pex3 0.32
GGAAAAGAAGUUUAAACGGTT against Svs6 -0.413
CGAGCUUUCACUGCUACAGTT against Ppargc1b -1.35
CCCAAAAGUUUUUACAGCUTT against Ttpa 0.0745
GGACAUGAUGAUGAUGAUGTT against Gldn -1.8
GGAGAUUUCCCGACUUAACTT against Tnip2 1.68
CGAUUACUACAUAAUUGCCTT against Efnb3 1.63
GGGAACUUCCUUGAGAAGATT against Mgat4d 0.654
GCCUGGAUUAUAGGAUCACTT against Tmem208 -1.45
GCUCAUGUAGGAUGUAUAUTT against Olfr146 -0.483
GUGCAUGCAGUGUUGUUUUTT against Magea5 0.711
GCCUGCAUUGCAAAUGAAATT against Krtap13-1 -0.257
CGCCUUAAACGAAGCUGCUTT against 1700034E13Rik -1.28
GCAGUGCUCUUUAGCAUAATT against Zfp689 1.01
CCACAUACUCUAAUGAAGUTT against Casp1 0.176
CGCAUAUCUAGAAUGGUUATT against 2810021J22Rik 1.74
GGGCUAGAUGAAUUUUUGATT against Aplnr -0.181
GGGAAAGAAUGGUGUGGAATT against Dlx4 -1.97
CGUGGAAGAAAUAAUUAGGTT against Faap24 0.664
GGAAAGCUAAGGCUGUACUTT against Dnal1 -0.103
GGUUUCUGCCAUCCAUCAGTT against Zfa-ps -0.705
GGAAAUGACCUACGAAGAATT against Pfkfb4 -1.26
GCUAGUUAAGAGGAGGCUGTT against Nob1 -0.252
GCCUCUCAACUUAAUAACATT against Zup1 -0.697
GGAUGGUGUUGUGUUUAAATT against Chst2 0.962
GCUGUUCAUAUAUCUUGCUTT against Olfr1386 1.17
GGUUUAAGGUAGUUCAUGATT against Faf1 -0.0439
GGCCUUUACAUGUCCCAGCTT against BC002059 0.456
CCAGACUGAGAAGAUAUGATT against Meox2 -0.146
CCUGGCAGUAAUCACCAUUTT against Olfr1158 -0.117
GGCCAGAAUGUAUAAAGCUTT against Mboat7 -1
GGGAAUUUACCAAGUACCCTT against Nedd9 1.53
